Measurements published in PubChem BioAssay (NCATS).
Where “and” joins values, the source holds several entries; their conditions need not be identical. Equal values may be shown once. Inconclusive results are not listed. Entries that show only a call come without a potency. Values without a mark were called inactive. Calls of active or inactive are those of the source. Calls follow the shape of the dose curve; as a rule, active = well fitted curve in the direction sought with a large enough effect; inconclusive = small, poorly fitted or top-dose-only effect, or another doubt; inactive = no such curve, though single readings can be large; an effect the other way counts as inactive or inconclusive.

Assays:
[1] = biological target: Cellular tumor antigen p53 (Homo sapiens) (UniProt P04637); assay: Primary qHTS for small molecule compounds that upregulate eGFP-tagged delta133p53alpha (in N-terminal) cells. (AID 2060322); conditions: NCI-H358 eGFP-delta133p53alpha fluorescence, 24 h; activation: active compounds read high; also: nearly all actives have a fitted effect of over 75% in size; also: potency is read from the fitted curve at half-maximal effect;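 as to activation: cells pre-induced with doxycycline then dosed without doxycycline; series mostly up to about 56 µM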
Chain of Cellular tumor antigen p53 (Homo sapiens) (P04637 whole entry, looked up): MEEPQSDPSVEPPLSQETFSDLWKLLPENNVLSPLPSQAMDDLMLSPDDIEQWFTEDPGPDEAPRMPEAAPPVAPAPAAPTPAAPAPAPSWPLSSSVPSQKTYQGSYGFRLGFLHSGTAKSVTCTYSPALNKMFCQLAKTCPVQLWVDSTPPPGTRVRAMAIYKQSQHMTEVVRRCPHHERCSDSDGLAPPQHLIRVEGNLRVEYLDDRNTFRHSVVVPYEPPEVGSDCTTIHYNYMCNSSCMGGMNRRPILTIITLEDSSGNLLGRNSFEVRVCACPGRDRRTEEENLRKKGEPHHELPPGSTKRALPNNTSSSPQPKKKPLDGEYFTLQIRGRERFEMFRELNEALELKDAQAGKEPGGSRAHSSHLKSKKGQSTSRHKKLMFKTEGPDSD
How it was run: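 NCI-H358 cells pre-induced 24 h with 10 ng/ml doxycycline for eGFP-delta133p53alpha, plated dox-free and exposed 24 h at 37C to titrated compounds. Fixed, Hoechst-stained; gated GFP peak intensity by laser scanning cytometry, normalized to DMSO (0%) and 57.5 uM 5-azacytidine (100%).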

[2] = biological target: Aldehyde dehydrogenase, mitochondrial (Homo sapiens) (UniProt P05091); assay: qHTS for Inhibitors of the Aldehyde Dehydrogenase Family (ALDH2) Primary screen (AID 2061308); also: nearly all actives have a fitted effect of over 55% in size
[3] = biological target: Retinaldehyde dehydrogenase 3 (Homo sapiens) (UniProt P47895); assay: qHTS for Inhibitors of the Aldehyde Dehydrogenase Family (ALDH1A3) Validation screen (AID 2061312); also: nearly all actives have a fitted effect of over 45% in size; also: potency is read from the fitted curve at half-maximal effect
[4] = biological target: Retinaldehyde dehydrogenase 3 (Homo sapiens) (UniProt P47895); assay: qHTS for Inhibitors of the Aldehyde Dehydrogenase Family (ALDH1A3) Primary screen (AID 2061315)

SMILES	activation [1]	Potency [2]	Potency [3]	Potency [4]	Potency [1]
CCN(CC)C(=O)Nc1ccc(OCC(O)CNC(C)(C)C)c(C(C)=O)c1 (stereo unspecified)	-6.69% and 4.3%	inactive	inactive	inactive	
CCOc1c2c(c(OCC)c3ccccc13)C(=O)N(c1ccc(CC(=O)NS(=O)(=O)c3ccccc3)cc1)C2	-25.3%	inactive	inactive	inactive	
Nc1nc2c(ncn2[C@@H]2O[C@H](CO)[C@@H](O)[C@H]2O)c(=O)[nH]1	-1.43%	inactive	inactive	inactive	
CC(C)(C)c1ccc(CNC(=S)NCc2ccc(NS(C)(=O)=O)c(F)c2)cc1	-6.68%	inactive	inactive	inactive	
CCNC(=O)[C@H]1O[C@H](n2cnc3c(NCC(c4ccccc4)c4ccccc4)nc(C(=O)NCCNC(=O)NC4CCN(c5ccccn5)CC4)nc32)[C@H](O)[C@@H]1O	-9.55%	inactive	inactive	inactive	
CC[C@H]1OC(=O)[C@H](C)[C@@H](O[C@H]2C[C@@](C)(OC)[C@@H](O)[C@H](C)O2)[C@H](C)[C@@H](O[C@@H]2O[C@H](C)C[C@H](N(C)C)[C@H]2O)[C@@](C)(O)C[C@@H](C)[C@@H]2N[C@@H](COCCOC)OC([C@H]2C)[C@]1(C)O	7.16%	inactive	inactive	inactive	
CCC1(O)CC2c3cc(OC)c(OC)cc3CCN2CC1CC(C)C (stereo unspecified)	3.82%	inactive	inactive	inactive	
Cc1nc2ccccc2c(-c2ccc3c4c(ccnc24)CCO3)c1[C@H](OC(C)(C)C)C(=O)O	0.955%	inactive	inactive	inactive	
CNc1ccc([N+](=O)[O-])c(Nc2ccc3[nH]ncc3c2)n1		inactive	inactive	inactive	10.7 µM (active)
O=C(CCCCC1CCCCC1)N1CCC(c2cnc[nH]2)CC1	-1.91%	inactive	inactive	inactive	
CCOc1nc2c(N)ncnc2n1CC	-10%	inactive	inactive	inactive	
C[C@H](Oc1cc(-c2cnn(C3CCNCC3)c2)cnc1N)c1c(Cl)ccc(F)c1Cl	14.8%	inactive	inactive	inactive	
NC1=NC2(c3cc(NC(=O)c4ccc(F)cn4)ccc3F)COCC2CS1 (stereo unspecified)	-6.68%	inactive	inactive	inactive	
COc1ccc(Cl)cc1[C@@]1(F)C(=O)Nc2cc(C(F)(F)F)ccc21	24.8%	inactive	inactive	inactive	
COC(=O)c1ccc2c(c1)[nH]c1ncnc(NCCCN3CCCCC3)c12	0.477%	inactive	31.6 µM (active)	inactive	
CCOC(CN1CCN(CC(C)C(=O)c2ccccc2)CC1)c1ccccc1 (stereo unspecified)	-4.18% and 4.3%	inactive	inactive	inactive	
FC(F)(F)Oc1ccc(-c2ccc3nnc(C(F)(F)F)n3c2)cc1	-3.34%	inactive	inactive	inactive	
CNC(=O)[C@@H](c1ccccc1)N1CCc2cc(OC)c(OC)cc2[C@@H]1CCc1ccc(C(F)(F)F)cc1	-3.34%	inactive	inactive	inactive	
Cc1nc(C#Cc2ccnc(Cl)c2)c(C)n1-c1ccc(F)cc1	-12.9%	inactive	inactive	inactive	
CC(C)NC(=O)c1ccc(C#Cc2ccncc2)cn1	14.8%	inactive	inactive	inactive	
CC(C)Oc1ccc(-c2cnc3c(-c4ccnc5ccccc45)cnn3c2)cc1	-6.21%	inactive	inactive	inactive	
O=C(NCC1(c2nc(-c3ccccc3)cs2)CCOCC1)c1cccc(-c2noc(C(F)(F)F)n2)c1	1.43%	inactive	inactive	inactive	
Cc1nc(Nc2ccc(F)cc2)nc(N2CCc3ccccc3C2C)c1C (stereo unspecified)	11.9%	inactive	inactive	inactive	
C[C@@H](O[C@H]1OCCN(Cc2nn(P(=O)(O)O)c(=O)[nH]2)[C@H]1c1ccc(F)cc1)c1cc(C(F)(F)F)cc(C(F)(F)F)c1	10%	inactive	inactive	inactive	
c1ccc(CN(CC2=NCCN2)c2ccccc2)cc1	0.837% and -3.82%	inactive	inactive	inactive	
COc1ccc(Oc2cc(C)c(-c3csc(NC(=O)c4ccncc4)n3)c(C)c2)cc1	11%	inactive	inactive	inactive	
O=C(CC(c1ccccc1)c1ccccc1)N1CCN(C(c2ccccc2)c2ccccc2)CC1	2.86%	inactive	inactive	inactive	
Clc1cccc(-c2nnnn2Cc2cccnc2)c1Cl	12.9% and -2.86%	inactive	inactive	inactive	
COc1ccc(C(=O)Nc2c(Cl)cncc2Cl)cc1OC1CCCC1	0%	inactive	inactive	inactive	
